Experimental findings from PubChem BioAssay (EPA / NIEHS) are described below.

More than one record can exist for a structure, and the calls need not agree. Active and inactive are the calls of the source. How the source made its calls: active means hit-call score of the fitted dose curve at least 0.9, where 1 is the maximum; inactive means score below 0.9.

Nuclear respiratory factor 1 (Homo sapiens), sequence (Q16656 whole entry, looked up): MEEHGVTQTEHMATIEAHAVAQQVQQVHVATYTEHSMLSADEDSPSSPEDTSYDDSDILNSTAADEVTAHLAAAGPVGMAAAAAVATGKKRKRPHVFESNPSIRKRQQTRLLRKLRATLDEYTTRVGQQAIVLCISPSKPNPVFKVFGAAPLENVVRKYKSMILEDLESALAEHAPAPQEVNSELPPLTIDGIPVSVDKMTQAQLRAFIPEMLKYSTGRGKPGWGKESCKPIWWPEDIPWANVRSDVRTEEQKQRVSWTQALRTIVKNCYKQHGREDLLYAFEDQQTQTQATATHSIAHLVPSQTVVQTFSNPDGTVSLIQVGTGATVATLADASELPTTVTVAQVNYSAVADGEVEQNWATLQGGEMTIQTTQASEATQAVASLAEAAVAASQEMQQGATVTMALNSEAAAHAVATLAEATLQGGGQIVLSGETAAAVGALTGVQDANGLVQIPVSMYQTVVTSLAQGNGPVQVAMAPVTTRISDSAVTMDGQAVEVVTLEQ

For the assay, the target named is Nuclear respiratory factor 1 (Homo sapiens) (UniProt Q16656). The experiment in a line: ATG_NRF1_CIS: Attagene CIS-FACTORIAL HepG2 Assay for human Nuclear Respiratory Factor 1 (NRF1) Orphan Gene (AID 2282987). As to conditions: HepG2 NRF1 cis-element reporter, Attagene multiplex; actives raise or lower the signal. The protocol:
ATG_CIS is a cell-based, multiplexed-readout assay that uses HepG2, a human liver cell line, with measurements taken at 24 hours after chemical dosing in a 24-well plate.ATG_NRF1_CIS is one of 52 assay component(s) measured or calculated from the ATG_CIS assay. It is designed to make measurements of mRNA induction, a form of inducible reporter, as detected with fluorescence intensity signals by Reverse transcription polymerase chain reaction (RT-PCR) and Capillary electrophoresis technology.Data from the assay component ATG_NRF1_CIS was analyzed into 1 assay endpoint. This assay endpoint, ATG_NRF1_CIS, was analyzed with bidirectional fitting relative to DMSO as the negative control and baseline of activity. Using a type of inducible reporter, measures of mRNA for gain or loss-of-signal activity can be used to understand the reporter gene at the transcription factor-level as they relate to the gene NRF1. Furthermore, this assay endpoint can be referred to as a primary readout, because this assay has produced multiple assay endpoints where this one serves a reporter gene function. To generalize the intended target to other relatable targets, this assay endpoint is annotated to the dna binding intended target family, where the subfamily is nuclear respiratory factors.
Human liver HepG2 cells are transiently transfected with multiple reporter transcription units (MRTUs) in 6-well plates using FuGene 6 reagent (Roche; 3 ml FuGene/1 mg DNA). The MRTU constructs are regulated by a cis-regulating element (promoter). […] A major difference between the CIS and TRANS system is that in CIS activities of endogenous TFs are measured, whereas the TRANS assay evaluates changes in activities of exogenous, chimeric NR-Gal4 proteins. […] At the end of 24 hour incubation, total RNA was isolated using TriZol reagent (Invitrogen). The isolated RNA is then reverse-transcribed using oligo(dT) primer and Mo-MLV reverse transcriptase (Invitrogen) with DNAse I (Ambion) treatment for 30 min. The one-tenth of the produced cDNA was amplified by PCR using Taq DNA polymerase (Invitrogen) and two reporter sequence-specific primers. The PCR products were fluorescently labeled by primer extension with 6-arboxyfluorescein (6-FAM) 5'-labeled reporter sequence-specific primer (2 min at 95 C, 20 s at 68 C and 10 min at 72 C) and these products were digested with 5U of HpaI (New England Biolabs) for 2h at 37 C. The fragments were purified using Qiaquick PCR columns (Qiagen), analyzed on an ABI 3130xL genetic analyzer (Applied Biosystems) with peak positions identified by using a set of X-rhodamine (ROX)-labeled MapMarker1000 molecular weight standards (BioVentures). The raw capillary electrophoresis data was processed using Attagraph software (Attagene).
For the compound `O=C(Nc1ccc(Br)cc1)c1cc(Br)cc(Br)c1O`, the call was inactive. Take `OC(Cc1ccccc1Cl)(Cn1[nH]cnc1=S)C1(Cl)CC1` (stereo not given): the call was inactive. `NC(=O)CCl`: the outcome was inactive.

On to `Cc1ccccc1OP(=O)(Oc1ccccc1)Oc1ccccc1`, for which the call was inactive.

As to `CS(=O)(=O)c1ccc(C(=O)C2C(=O)CCCC2=O)c(Cl)c1COCC(F)(F)F`, the outcome was inactive. In the case of `O=c1oc2ccccc2c(O)c1C(CC(O)c1ccc(-c2ccc(Br)cc2)cc1)c1ccccc1` (stereo not given), the result was inactive and the AC50 is 19.6 µM (active).

As for `CC(C)N(C(=O)CCl)c1ccccc1`, the AC50 was 49.1 µM (active). Regarding `Brc1ccc(Oc2c(Br)cc(Br)cc2Br)c(Br)c1`, the outcome was inactive. `CN(C)C(=S)S`: the result was inactive. The same measure, in the same setting: for `O=C(Cl)OCCOCCOC(=O)Cl` the value was “inactive”.

Take `CCOC(=O)OC1=C(c2cc(C)ccc2C)C(=O)NC12CCC(OC)CC2` (stereo not given): the call was inactive. Same read-out and setting: then `CCOP(=S)(OCC)OP(=S)(OCC)OCC`, with “inactive”. On the same count and under the same terms, then `Cc1cccc(OP(=O)(Oc2cccc(C)c2)Oc2cccc(C)c2)c1`, with “inactive”; and `O=C(N[C@H]1CN2CCC1CC2)c1ccc2c(c1)OCCO2`, with “inactive”. On the same count and under the same terms, then `Clc1cc(C(Cl)(Cl)Cl)cnc1Cl`, with “inactive”.

Regarding `Cc1cccc(C)c1NC(=O)CN1CCCC1=O`, the compound was called inactive. The same measure, in the same setting: for `CCN(CC)C(=O)C(Cl)=C(C)OP(=O)(OC)OC` the value was “inactive”; for `Nc1c(Oc2ccccc2)cc(O)c2c1C(=O)c1ccccc1C2=O`, “inactive”; for `O=[N+]([O-])c1cccc2ccccc12`, “inactive”. For `c1ccc(-c2cccc(-c3ccccc3)c2)cc1`, the compound was classed as inactive. Same read-out and setting: for `O=C(O)c1cc(I)cc(I)c1I` the value was “inactive”. On the same count and under the same terms, for `CC(C)(c1ccc(O)c(-c2ccccc2)c1)c1ccc(O)c(-c2ccccc2)c1` the value was “inactive”.

On to `CCCCC(CC)C(=O)Cl` (stereo not given), for which the compound was classed as inactive. Still for that read-out and setting: then `CCC[CH2][Sn]([CH2]CCC)([CH2]CCC)[CH2]CCC`, with “inactive”; and `CC(C)=CC1C(C(=O)OCc2cccc(Oc3ccccc3)c2)C1(C)C` (stereo not given), with “inactive”. Turning to `CCCCCCCCCCCCCCC(Br)C(=O)O` (stereo not given), the AC50 was 168 µM (active). In the case of `CN(C)c1ccc(N=O)cc1`, the result was inactive. Still for that read-out and setting: then `CCCCCCCCCCBr`, with “inactive”; and `C[C@@H]1O[C@@H](O[C@H]2C[C@@H](O)[C@]3(CO)[C@H]4[C@H](O)C[C@]5(C)[C@@H](C6=CC(=O)OC6)CC[C@]5(O)[C@@H]4CC[C@]3(O)C2)[C@H](O)[C@H](O)[C@H]1O`, with “inactive”.

With `O=C(CBr)c1ccc(O)cc1`, the compound was called inactive. Regarding `O=NN1CCOCC1`, the compound was called inactive. `O=C1C[C@@H]2OCC=C3CN4CC[C@]56c7ccccc7N1[C@H]5[C@H]2[C@H]3C[C@H]46`: the result was inactive.

Turning to `Oc1cc(Cl)c(Cl)cc1Cl`, the compound was called inactive. Turning to `O=C(NC(=O)c1c(F)cccc1F)Nc1ccc(Cl)cc1`, the result was inactive. Same read-out and setting: then `O=C(NC(=O)c1c(F)cccc1F)Nc1cc(Cl)c(OC(F)(F)C(F)C(F)(F)F)cc1Cl` (stereo not given), with “inactive”. As to `CC(=O)C(F)(F)C(F)(F)F`, the compound was classed as inactive.

Turning to `CCCCOP(=O)(CCCC)OCCCC`, the compound was called inactive.

On to `CC(C)(C#N)N=NC(C)(C)C#N`, for which the call was inactive. As to `C=C(C)[C@@H]1CC=C(C=O)CC1`, the call was inactive.

As a reminder, the AC50 is the concentration giving half of the maximal activity seen.
